Source: PubChem BioAssay (Tox21)
Records with an inconclusive call do not appear. Where a call stands in place of a potency, no number is given. Values without a mark were called inactive. Activity calls are given as the source filed them. Unless noted, calls follow the shape of the dose curve; as a rule, active = well fitted curve in the direction sought with a large enough effect in the repeat runs; inconclusive = weak or mixed curves; inactive = no such curve, though single readings can be large; an effect the other way counts as inactive or inconclusive.

Key:
[1] = qHTS assay to identify small molecule antagonists of the estrogen related receptor (ERR) signaling pathway - cell viability counter screen (AID 1224818); also: potency is read from the fitted curve at half-maximal effect
In short: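 Fluorescence from CellTiter-Fluor, read 30 min after reagent addition at 37 C, measured viability of ERR cells exposed to compounds for 17.5 h. Cells had settled 6 h before dosing.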

[2] = qHTS assay to identify small molecule antagonists of the estrogen related receptor (ERR) signaling pathway (AID 1224819; also: nearly all actives have a fitted effect of over 50% in size; also: potency is read from the fitted curve at half-maximal effect)
In short: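 Luminescence readout (One-Glo, 30 min, RT) of ERR cell line after 18 h compound exposure at 37 C; cells seeded 2,000/well, pre-incubated 6 h, compounds pinned from DMSO stocks.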

[3] = qHTS assay to identify small molecule agonists of the estrogen related receptor (ERR) signaling pathway (AID 1224820)
In short: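 Following a 6 h settling period, 2,000 ERR cells per well receive DMSO-dissolved compounds by pin tool and incubate 18 h at 37 C; agonist activity is scored from One-Glo luminescence read 30 min post-addition.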

[4] = qHTS assay to identify small molecule antagonists of the estrogen related receptor signaling pathway with the pleiotropic PPARgamma coactivator (PGC) cell viability counter screen (AID 1224822; also: series mostly up to about 46 µM)
In short: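 Fluorescence read-out of CellTiter-Fluor after 30 min at 37 C; PGC/ERR cells, 2,000 per well, had been exposed to DMSO-dissolved compounds for 17.5 h following a 6 h pre-incubation.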

[5] = qHTS assay to identify small molecule agonists of the estrogen related receptor signaling pathway with the pleiotropic PPARgamma coactivator (PGC) (AID 1224823); also: potency is read from the fitted curve at half-maximal effect
In short: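 In this quantitative high-throughput screen, an 18 h, 37 C treatment of PGC/ERR cells with compounds in DMSO preceded a One-Glo luminescence read taken after 30 min at room temperature.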

[6] = test system: estrogen-related receptor alpha (ERRalpha) with PGC-1alpha coactivator, human; assay: qHTS assay to identify small molecule antagonists of the estrogen related receptor signaling pathway with the pleiotropic PPARgamma coactivator (PGC) (AID 1224821; calls by dose curve; also: nearly all actives have a fitted effect of over 50% in size; also: potency is read from the fitted curve at half-maximal effect)
In short: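 Screening used NTP's PGC/ERR cells, dosed via pin tool with compound in DMSO alongside positive and negative controls. After 18 h at 37 C, One-Glo reagent sat 30 min at room temperature before luminescence detection.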

| SMILES | Potency [1] | Potency [2] | Potency [3] | Potency [4] | Potency [5] | Potency [6] |
| --- | --- | --- | --- | --- | --- | --- |
| COc1cccc(C(=O)NCCN2CCN(c3ccc(Cl)cc3)CC2)c1 | inactive | 17.4 µM (active) | inactive | inactive | inactive |  |
| CCCN(CC1CC1)c1nc(C)nc(Nc2c(Cl)cc(Cl)cc2Cl)c1Cl | inactive | inactive | inactive | inactive | inactive |  |
| Cn1c(=O)c2[nH]c(-c3ccc(S(=O)(=O)O)cc3)nc2n(C)c1=O | inactive | inactive | inactive | inactive | inactive |  |
| COc1cc(OC)c(/C=C2/C(=O)Nc3ccccc32)c(OC)c1 | 11 µM (active) | 11 µM (active) | inactive |  | inactive |  |
| O=C(O)c1cc2cc(F)ccc2[nH]1 | inactive | inactive |  | inactive | inactive | inactive |
| O=C(O)C1=CC(=C(c2ccc(O)c(C(=O)O)c2)c2ccc(O)c(C(=O)O)c2)C=CC1=O | inactive | inactive | inactive | inactive | inactive |  |
| CN(C)c1nc(N)c(C(=O)N=C(N)N)nc1Cl | inactive | inactive | inactive | inactive | inactive |  |
| CCc1cncnc1N1CCN(Cc2nc3ccc(C(F)(F)F)cc3[nH]2)CC1 | inactive | 6.94 µM (active) | inactive | inactive | inactive |  |
| CNCCc1cnc(CCC(c2ccccc2)c2ccccc2)[nH]1 | inactive | inactive | inactive |  | inactive | inactive |
| CN1Cc2sccc2C(c2ccc(O)c(O)c2)C1 (centres undefined) | inactive | inactive |  | inactive | inactive | inactive |
| Nc1nc(Cl)nc2c1ncn2[C@@H]1O[C@H](COP(=O)(O)OP(=O)(O)OP(=O)(O)O)C(O)[C@H]1O (some centres undefined) | inactive |  | inactive | inactive |  | inactive |
| OC[C@H]1O[C@@H](n2cnc3cncnc32)[C@H](O)[C@@H]1O | inactive |  | inactive | inactive | inactive | 15 µM (active) |
| CC(/C=C/c1cccc(Oc2ccc(F)cc2)c1)N(O)C(N)=O (centres undefined) | inactive |  | inactive | inactive | inactive | inactive |
| CC(C)(C)[C@]1(O)CCN2C[C@H]3c4ccccc4CCc4cccc(c43)[C@@H]2C1 | inactive |  | inactive | inactive | inactive | 17.4 µM (active) |
| C[C@H](NC(=O)/C(C#N)=C/c1ccc(O)c(O)c1)c1ccccc1 | inactive | inactive |  | inactive | inactive | inactive |
| CN(C)CCCC1(c2ccc(F)cc2)OCc2cc(C#N)ccc21 (centres undefined) | inactive | inactive |  | inactive | inactive | inactive |

| SMILES | Potency [1] | Potency [2] | Potency [3] | Potency [4] | Potency [5] | Potency [6] |
| --- | --- | --- | --- | --- | --- | --- |
| CN1CCC2(CCN3CCc4c(oc5ccccc45)C3C2)N(C)C1=O (centres undefined) | inactive |  | inactive | inactive | inactive | inactive |
| Cc1nn(-c2ccccc2)c(C)c1/C=N/N1CCN(Cc2ccccc2)CC1 | inactive |  | inactive | inactive | inactive | inactive |
| CCc1ccc2c(-c3cccc(Cl)c3)nc(=O)n(CC)c2n1 | inactive |  | inactive | inactive | inactive | inactive |
| C[C@@H](N)C1CCC(C(=O)Nc2ccncc2)CC1 (some centres undefined) | inactive |  | inactive | inactive | inactive | 14.4 µM (active) |
| COc1cccc(OC)c1OCCNCC1CSc2ccccc2O1 (centres undefined) | inactive |  | inactive | inactive | inactive | inactive |
| CC(C)(CO)Cc1cc(C(C)(C)C)c(O)c(C(C)(C)C)c1 | inactive |  | inactive | inactive | inactive | inactive |
| OC1(c2ccc(Cl)cc2)CCN(Cc2c[nH]c3ccccc23)CC1 | inactive |  | inactive |  |  | inactive |
| COc1ccc(NC(=O)c2ccc(-c3ccc(-c4noc(C)n4)cc3C)cc2)cc1N1CCN(C)CC1 | inactive |  | inactive | inactive |  | inactive |
| c1ccc2c(c1)CCC[C@H]2Nc1nc2ccccc2[nH]1 | inactive |  | inactive | inactive | inactive | inactive |
| CCCCS(=N)(=O)CC[C@H](N)C(=O)O (some centres undefined) | inactive | inactive |  | inactive | inactive | inactive |
| COc1cc(N)c(Cl)cc1C(=O)OCCN1CCCCC1 | inactive | inactive |  | inactive | inactive | inactive |
| COc1ccccc1N1CCN(CCN2C(=O)CC3(CCCC3)CC2=O)CC1 | inactive |  | inactive | inactive | inactive | inactive |
| O=C(O)c1ccccc1Nc1cccc(OCc2ccc3ccccc3n2)c1 | inactive |  | inactive | inactive | inactive | inactive |
| Clc1ccc(N2CCN(Cc3c[nH]c4ncccc34)CC2)cc1 | inactive |  | inactive | inactive |  | inactive |
| C[C@H](Cc1ccccc1)Nc1ncnc2c1ncn2[C@@H]1O[C@H](CO)C(O)[C@H]1O (some centres undefined) | inactive | inactive |  | inactive | 10.2 µM (active) | inactive |
